Bioassay records: PubChem, NMMLSC
Myeloid diff 2: induction of myeloid progenitor differentiation, primary screen, cell-based, flow cytometry, MLPCN library | ER-HoxA9 myeloid progenitors, lysozyme-GFP differentiation | calls only at 10 µM | 1% of 360,000 active;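 active = normalized GFP-positive differentiation at or above the plate's own cutoff, the solvent-only control mean plus 3 SD; inconclusive = no clear call, values can overlap the other calls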;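 also: cells exposed to compound for four days before flow analysis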
LAP4 TOR yeast: modulators of LAP4-GFP expression in yeast, primary screen, S. cerevisiae, multiplex flow cytometry, MLPCN library | 3 h; median GFP as percent of DMSO wells | AID 2023, 2009 | 0.34% of 320,000 active | GFP response vs DMSO, % at 10 µM;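 active = GFP response vs DMSO above a set limit, about the screen mean plus 3 SD, cut at about 150% in these data; inconclusive = under 70 cell events counted for the yeast strain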
CIT2 TOR yeast: modulators of CIT2-GFP expression in yeast, primary screen, S. cerevisiae, GFP fusion, multiplex flow cytometry, MLPCN library. S. cerevisiae CIT2-GFP strain, 3 h; 100 means same as DMSO wells. GFP response vs DMSO, % at 10 µM. 0.065% of 320,000 active. AID 2029, 2009;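 active = GFP response relative to DMSO above a set limit, near the screen mean plus 3 SD, cut at about 150% in these data; inconclusive = Fewer than 70 cells measured for a yeast strain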;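 also: ratio of well median GFP fluorescence to mean of DMSO wells on the plate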
RPL19A TOR yeast: RPL19A-GFP expression modulators in yeast, primary screen, cell-based, S. cerevisiae, multiplex flow cytometry, MLPCN; S. cerevisiae RPL19A-GFP strain, 3 h; active compounds read low; percent response vs DMSO, % at 10 µM; 0.3% of 330,000 active;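 active = percent response vs DMSO below 50%; inconclusive = fewer than 70 events counted for the yeast strain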;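 also: median channel GFP fluorescence of the barcoded RPL19A-GFP strain; ratio of sample median GFP to plate DMSO average so 100% = DMSO; lower means less RPL19A-GFP as with rapamycin TOR inhibition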
AGP1 TOR yeast: modulators of AGP1-GFP expression in yeast TOR pathway, primary screen, cell-based, multiplex flow cytometry, S. cerevisiae, MLPCN library; AID 2066, 2009; 3 h; GFP as percent of DMSO wells; 0.02% of 320,000 active; GFP response vs DMSO, % at 10 µM;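 active = GFP response relative to DMSO above a set limit, near screen average plus 3 SD, cut at about 150% in these data; inconclusive = fewer than 70 cells counted for the yeast strain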;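 also: median GFP channel fluorescence of the gated AGP1 strain per well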
MEP2 TOR yeast: modulators of MEP2-GFP levels in yeast, primary screen, S. cerevisiae, multiplex flow cytometry, MLPCN library; S. cerevisiae MEP2-GFP strain, 3 h; 100% = DMSO control level; GFP response vs DMSO, % at 10 µM; 0.51% of 330,000 active;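 active = GFP response versus DMSO above a set limit, roughly screen mean plus 3 SD, cut at about 180% in these data; inconclusive = fewer than 70 cells counted for a yeast strain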;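 also: median GFP fluorescence of the barcode-gated MEP2-GFP cells per well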
Numbers without * were called inactive; i = inactive; ? = inconclusive; · = not tested or not shown; + = active, no number; ! = not confirmed by another sample; [ ] = remark or other dose. In the library only some 1.8% were active in any assay of this set; here they are far more common.

SMILES | Myeloid diff 2 | LAP4 TOR yeast | CIT2 TOR yeast | RPL19A TOR yeast | AGP1 TOR yeast | MEP2 TOR yeast
COc1ccc(/C=C\c2onc(C)c2S(=O)(=O)N2CCC(C(=O)NCCC(C)C)CC2)cc1 | i | 101.1 | 98.2 | 99.7 | 101.5 | 99.6
COc1ccccc1CCNC(=O)Cn1ccc2cc(S(=O)(=O)N3CCC(C)CC3)ccc21 | + | 104.8 | 97.4 | 103.2 | 105.0 | 103.6
CCC(=O)Nc1cccc(C(=O)/C=C/c2cccs2)c1 | i | 98.8 | 94.7 | 105.2 | 91.3 | 94.3
CCOC(=O)/C=C1\SCC(=O)N1Cc1nnc(-c2ccccc2Br)o1 | i | 94.4 | 94.5 | · | 29.8 | 288.7*
Cc1cc(=O)n(-c2ccc3ccccc3n2)[nH]1 | i | 164.6* | 95.1 | 101.2 | 90.3 | 102.6
COc1ccc(CC(=O)Nc2cccc(S(=O)(=O)N3CCCCCC3)c2)cc1OC | + | 93.8 | 102.6 | 98.3 | 98.9 | 99.0
COCCCNC(=O)C[C@@H]1C[C@@]2(C(=O)OC)CC(C)(C)CC=C2N(Cc2ccco2)C1=O | i | · | · | · | · | ·
CCCNC(=O)C1(C)CCCN(C(=O)c2cc3ccccc3s2)C1 (configuration not stated) | i | · | · | · | · | ·
CCOC(=O)C1(Cc2ccccc2Cl)CCN(C(=O)CCn2ccnc2C)CC1 | i | 156.9* | 130.9 | 78.8 | 132.5 | 388.3*
CCOC(=O)c1ccc(N=c2sc(C(=O)OC)cc(=O)n2CCCN2CCOCC2)cc1 | +! | 96.0 | 100.1 | 95.1 | 97.2 | 96.8
CC(C#N)(Cc1ccccc1)Nc1ccccc1 (configuration not stated) | i | 72.1 | ? | 17.2*[may fluoresce violet] | ? | ?
COc1ccccc1C(=O)N(Cc1sccc1C)C1CCS(=O)(=O)C1 (configuration not stated) | i | 91.5 | 94.6 | 94.2 | 98.3 | 93.1
CCOc1ccc(N2C(=O)CC(N(CCc3ccc(OC)c(OC)c3)C(=O)/C=C/C(=O)O)C2=O)cc1 (configuration not stated) | i | 110.4 | 102.0 | 100.1 | 117.1 | 105.4
O=C(COc1ccc(F)cc1)NNC(=O)c1cc2ccccc2oc1=O | ? | 97.0 | 106.0 | 105.2 | 108.5 | 106.6
Cc1ccc(CNc2nc(Cl)c(C#N)s2)cc1 | i | 102.9 | 96.5 | 101.8 | 102.1 | 101.9
COc1cc(OC)c(N2CC(C(=O)Nc3cccc(C(=O)NC4CC4)c3)CC2=O)cc1Cl (configuration not stated) | i | · | · | · | · | ·
CN(C)CCNC(=O)c1coc(=O)c(Br)c1 | i | 106.2 | ? | 17.2*[may fluoresce violet] | ? | 532.0*[may fluoresce violet]
COc1ccc(OC)c(S(=O)(=O)n2ccc(C)n2)c1 | i | 85.3 | ? | 84.6 | 13.4 | 258.5*[may fluoresce violet]
C/C(=N\Nc1cccc2cccnc12)c1ccc[nH]1 | i | 106.6 | 95.7 | 92.2 | 91.7 | 99.1
Cc1cc(C)n(C(=O)/C(C#N)=N\Nc2ccccc2[N+](=O)[O-])n1 | i | 182.7* | 90.4 | 93.8 | 105.0 | 134.4
Cc1ccc2nc(N3CCC(C(=O)O)CC3)nc(-c3ccccc3)c2c1 | i | 114.0 | 94.2 | 96.8 | 93.7 | 97.9
O=C(NCc1ccc(F)cc1)c1cccc2c1C(=O)c1ccc(N3CCC(Cc4ccccc4)CC3)cc1S2(=O)=O | + | 92.6 | 96.3 | 94.6 | 99.1 | 98.0
COC(=O)c1sc(OC)cc1OCc1ccc(C)cc1 | i | 116.4 | 117.2 | 105.3 | 110.4 | 118.0
N#Cc1c(N2CCN(C(=O)c3ccccc3)CC2)nc(-c2ccccc2)c2c1CCCC2 | i | 123.6 | 128.1 | 104.2 | 119.6 | 132.2
CC(C)(C)CNC(=O)c1cccc2c1C(=O)c1ccc(N3CCCC3)cc1S2(=O)=O | i | 89.2 | 97.1 | 94.8 | 92.6 | 93.5
Cc1cc(C(=O)Nc2ccc3ccccc3c2)oc1C | i | 96.5 | ? | 63.5 | 20.0 | 235.8*[may fluoresce violet]
O=C(CCN1C(=O)/C(=C/c2ccc(F)cc2)SC1=S)NCCCn1ccnc1 | i | 77.8 | 96.9 | 99.8 | 88.6 | 103.0
COc1ccc(/C=C2\SC(=S)N(CCC(=O)Nc3ccccc3C(=O)O)C2=O)cc1 | i | 94.8 | 97.2 | 103.3 | 94.1 | 100.8
CCN1C(=O)[C@@H]2Cc3c([nH]c4ccccc34)C(c3ccc(OC)cc3)N2C1=S (some centres not stated) | + | 108.4 | 97.8 | 99.8 | 103.5 | 98.9
Cc1ccccc1N1C(=O)c2sc3nc4c(c(=O)n3c2C1=O)CCC4 | i | 161.3* | 85.6 | 94.3 | 85.7 | 93.0
